The record followed here is PubChem BioAssay (Tox21).

Records with an inconclusive call do not appear. A number with no mark means an inactive call. Calls of active or inactive are those of the source. The call rests on the fitted dose curve; in most records, active means well fitted cell-killing curve with a large enough effect in the repeat runs; inconclusive means weak or mixed curves, or effect the other way; inactive means flat fitted curve, though single readings scatter.

Test [1] can be described thus: cAMP Responsive Elements (CRE) small molecule antagonists, cell-based qHTS assay: qHTS cell viability counter screen (AID 2060913). Further: nearly all actives have a fitted effect of over 40% in size. A digest of the protocol:
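CRE-bla HEK293T cells (2,000/well, 18 h) given compound plus NKH477 0.25 uM final for 3 h at 37C; viability counter-screen by CellTiter-Glo luminescence in same wells after 30 min.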

The nature of test [2]: cAMP Responsive Elements (CRE) small molecule agonists, cell-based qHTS assay: qHTS cell viability counter screen (AID 2060914). Further: nearly all actives have a fitted effect of over 50% in size. A digest of the protocol: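 HEK 293T CRE-bla; DMEM + 10% dialyzed FBS, 25 mM HEPES; 18 h pre-incubation; compound 3 h, 37 °C/5% CO2; CellTiter-Glo added after reporter read; luminescence after 30 min RT.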
On the % scale 0 is the no-effect control and ±100 the full control effect; potency means the concentration at half of the fitted maximal effect.

Regarding `Cn1cc[nH]c1=S`, the Potency entry in test [1] and in test [2] was “inactive” throughout.

Consider `CCCCCC[C@@H](O)C/C=C\CCCCCCCC(=O)OC`, for which the Potency entry in test [1] and in test [2] was “inactive” throughout.

For `O/N=C/C=N/O`, the Potency entry in test [1] and in test [2] was “inactive” in each case.

On to `CC(C)=CCCC(C)CCOC(=O)C(C)C` (configuration not stated), for which the Potency entry in test [1] and in test [2] was “inactive” each time.

Take `CC(=O)Oc1cccc(C)c1`: the Potency result in test [1] and in test [2] was “inactive” throughout.

`O=C(Nc1ccc([N+](=O)[O-])cc1)Nc1ccc([N+](=O)[O-])cc1` (tested in a mixture with another compound): the Potency result in test [1] and in test [2] was “inactive” throughout.

With `OC(CN1CCC(Cc2ccc(F)cc2)CC1)c1ccc(Cl)cc1` (configuration not stated), the Potency entry in test [1] and in test [2] was “inactive” throughout.

Consider `NCCc1ccc(O)c(O)c1`, for which the Potency entry in test [1] and in test [2] was “inactive” each time.

With `CC(C)(C)CCCCCCOC(=O)c1ccccc1C(=O)OCCCCCCC(C)(C)C`, the Potency entry in test [1] and in test [2] was “inactive” throughout.

With `CC(C)c1cccc(C(C)C)c1N`, the Potency result in test [1] and in test [2] was “inactive” in each case.

`CC[N+](CC)(CC)CCOC(=O)C(C1CCCC1)C1CCCC1`: the Potency entry in test [1] and in test [2] was “inactive” in each case.

As to `O=C(O)c1cc(Br)c(O)c(Br)c1`, the Potency result in test [1] and in test [2] was “inactive” in each case.

Regarding `CCCCCCO`, the Potency result in test [1] and in test [2] was “inactive” in each case.

On to `Cc1ccccc1C(=O)O`, for which the Potency result in test [1] and in test [2] was “inactive” each time.

For the molecule `O=C(O)c1ccccc1C(=O)Nc1ccc(S(=O)(=O)Nc2nccs2)cc1`, the Potency result in test [1] and in test [2] was “inactive” each time.

In the case of `CSc1ccc(Oc2ccc(S(N)(=O)=O)cc2CN(C)C)cc1C`, the Potency result in test [1] and in test [2] was “inactive” each time.

Consider `COC(=O)c1ccccc1C(=O)O`, for which the Potency entry in test [1] and in test [2] was “inactive” throughout.

Regarding `CCCCCCC(C)Nc1ccc(Nc2ccccc2)cc1` (configuration not stated), the Potency result in test [1] and in test [2] was “inactive” throughout.

Consider `NC(=O)NNC(N)=O`, for which the Potency entry in test [1] and in test [2] was “inactive” in each case.

As for `CC(C)(C)NC(N)=O`, the Potency result in test [1] and in test [2] was “inactive” each time.

Regarding `O=C(c1ccccc1O)c1ccccc1O`, the Potency result in test [1] and in test [2] was “inactive” throughout.

As for `c1c[nH]cn1`, the Potency entry in test [1] and in test [2] was “inactive” each time.

Take `CCC[C@H](N[C@@H](C)C(=O)N1[C@H](C(=O)O)C[C@@H]2CCCC[C@@H]21)C(=O)OCC`: the Potency result in test [1] and in test [2] was “inactive” in each case.

On to `CC(C)(C)C(=O)C(=O)O`, for which the Potency result in test [1] and in test [2] was “inactive” throughout.

For `CCCCC/C=C\C/C=C\CCCCCCCC(=O)O`, the Potency entry in test [1] and in test [2] was “inactive” in each case.

Consider `O=C(Nc1ccc(C(=O)O)c(O)c1)c1ccccc1`, for which the Potency entry in test [1] and in test [2] was “inactive” in each case.

Regarding `C=CCc1ccccc1OCC(O)CNC(C)C` (configuration not stated), the Potency result in test [1] and in test [2] was “inactive” in each case.

With `CCCCCCCCCCCCCCCCCO`, the viability change, negative = cytotoxic in test [1] was 0.838% [at 18.9 µM]. In addition, the activity change, negative = cytotoxicity in test [2] was -1.37% [at 18.9 µM].

As for `CC(=O)Nc1cccc(N)c1`, the Potency result in test [1] and in test [2] was “inactive” each time.

As to `CC(C)OP(=O)(CP(=O)(OC(C)C)OC(C)C)OC(C)C`, the Potency result in test [1] and in test [2] was “inactive” each time.

Turning to `C[C@]12CCC(=O)C=C1CC[C@@H]1[C@@H]2CC[C@@]2(C)[C@H]1CC[C@]2(O)C(=O)CO`, the Potency entry in test [1] and in test [2] was “inactive” throughout.

For `Clc1ccc(C(Cn2ccnc2)OCc2ccc(Sc3ccccc3)cc2)c(Cl)c1` (configuration not stated), the Potency entry in test [1] and in test [2] was “inactive” in each case.

With `COc1ccc(C(=O)c2cccc(O)c2)c(OC)c1`, the Potency result in test [1] and in test [2] was “inactive” throughout.

With `Cc1ccc(S(=O)(=O)NC2CCCCC2)cc1`, the Potency result in test [1] and in test [2] was “inactive” throughout.

Regarding `CNCC(O)c1ccc(O)c(O)c1` (configuration not stated), the Potency entry in test [1] and in test [2] was “inactive” throughout.

For the molecule `C[Si](C)(C)O[Si](O)(O)O`, the Potency result in test [1] and in test [2] was “inactive” in each case.

On to `ClCCCl`, for which the Potency entry in test [1] and in test [2] was “inactive” throughout.

Regarding `CCC(=O)OC`, the Potency entry in test [1] and in test [2] was “inactive” in each case.

For the molecule `CCCCc1nc(Cl)c(CO)n1Cc1ccc(-c2ccccc2-c2nn[nH]n2)cc1`, the Potency result in test [1] and in test [2] was “inactive” throughout.

As to `C[n+]1cc2c3c(ccc2c2ccc4cc5c(cc4c21)OCO5)OCO3`, the Potency was 3.66 µM (active) in test [1] and 3.26 µM (active) in test [2].

With `CC(O)CC(C)(C)O` (configuration not stated), the Potency result in test [1] and in test [2] was “inactive” in each case.

Regarding `CC(=O)Nc1ccc(S(=O)(=O)Nc2ccc([N+](=O)[O-])cc2)cc1`, the Potency entry in test [1] and in test [2] was “inactive” each time.

For `CCCCc1ncc(/C=C(\Cc2cccs2)C(=O)O)n1Cc1ccc(C(=O)O)cc1`, the Potency entry in test [1] and in test [2] was “inactive” in each case.

Consider `FC(F)(Cl)C(F)(Cl)Cl`, for which the Potency entry in test [1] and in test [2] was “inactive” in each case.

Take `CCOC(OCC)OCC`: the Potency entry in test [1] and in test [2] was “inactive” in each case.

Turning to `CCOc1ccc2nc3cc(N)ccc3c(N)c2c1`, the Potency result in test [1] and in test [2] was “inactive” throughout.

In the case of `C/C(C=O)=C\c1ccccc1`, the Potency entry in test [1] and in test [2] was “inactive” throughout.

Take `CN1CCN2c3ccccc3Cc3ccccc3C2C1` (configuration not stated): the Potency entry in test [1] and in test [2] was “inactive” throughout.

Take `CCCCc1ccc(Cl)cc1`: the Potency result in test [1] and in test [2] was “inactive” each time.

Take `NNCCc1ccccc1`: the Potency entry in test [1] and in test [2] was “inactive” each time.

Regarding `OC(CCl)CCl`, the Potency result in test [1] and in test [2] was “inactive” each time.

Turning to `COC(=O)NCCC[Si](OC)(OC)OC`, the Potency entry in test [1] and in test [2] was “inactive” throughout.

Regarding `C=CCc1cc(S(=O)(=O)c2ccc(O)c(CC=C)c2)ccc1O`, the Potency result in test [1] and in test [2] was “inactive” in each case.

With `CCCCCCCCCCCCCc1ccccc1`, the Potency entry in test [1] and in test [2] was “inactive” each time.

`CCCC(=O)C(CC)Sc1ccoc1C` (configuration not stated): the Potency entry in test [1] and in test [2] was “inactive” in each case.

In the case of `Cc1ccc2nc(N)[nH]c(=O)c2c1Sc1ccncc1`, the Potency entry in test [1] and in test [2] was “inactive” throughout.
